High-throughput results (PubChem)
Only some compounds are listed: those with a hit (about 0.64% of all), similar ones and a draw of the others.
TRb SRC2 PPI = qHTS for Inhibitors of the Interaction of Thyroid Hormone Receptor and Steroid Receptor Coregulator 2; Thyroid hormone receptor beta (Homo sapiens), P10828; TRbeta-SRC2 peptide binding, fluorescence polarization; receptor liganded with 1 µM T3; Potency, µM (doses to about 106 µM), for inactives: at the top dose activity change, negative = inhibition, actives largely listed as inhibitors; 0.065% of 280,000 active; AID 1469, 2008;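 further: plate controls were bound peptide for no effect and peptide without receptor for full effect; nearly all actives have a fitted effect of over 50% in size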
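Binding of a 20-amino-acid Texas Red SRC2 peptide (20 nM) to TRb ligand-binding domain (0.6 uM) with agonist T3 at 1 uM was followed by fluorescence polarization after a 5 hr room-temperature incubation.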
TR SRC2 fluor cs = Total Fluorescence Counterscreen for Inhibitors of the Interaction of Thyroid Hormone Receptor and Steroid Receptor Coregulator 2; TRb/SRC2 Texas Red total fluorescence interference; Potency, µM (doses to about 106 µM), inactives show at the top dose fluorescence change, negative = quenching; 0.29% of 280,000 active; AID 1479, 2009; active means well fitted curve in either direction with a large enough effect; inconclusive means small, poorly fitted or top-dose-only effect
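Human TRb ligand-binding domain at 0.6 uM with 20 nM Texas Red SRC2 peptide in Tris buffer containing 1 uM T3 and 5% DMSO, incubated with compound 5 h at ambient temperature. Total fluorescence (555/632 nm) calculated as parallel + 2 × perpendicular.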
RECQ1 helicase = qHTS Assay for Inhibitors of RecQ-Like Dna Helicase 1 (RECQ1) | Potency, µM (top dose mostly 57.3 µM), for inactives: at the top dose activity, negative = inhibition, usual class: inhibitors | 0.54% of 240,000 active | RECQ1 DNA unwinding, red fluorescence kinetic read;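 further: plate controls were vehicle for no effect and no enzyme for full effect; nearly all actives have a fitted effect of over 30% in size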
Target sequence (P46063 whole entry, looked up): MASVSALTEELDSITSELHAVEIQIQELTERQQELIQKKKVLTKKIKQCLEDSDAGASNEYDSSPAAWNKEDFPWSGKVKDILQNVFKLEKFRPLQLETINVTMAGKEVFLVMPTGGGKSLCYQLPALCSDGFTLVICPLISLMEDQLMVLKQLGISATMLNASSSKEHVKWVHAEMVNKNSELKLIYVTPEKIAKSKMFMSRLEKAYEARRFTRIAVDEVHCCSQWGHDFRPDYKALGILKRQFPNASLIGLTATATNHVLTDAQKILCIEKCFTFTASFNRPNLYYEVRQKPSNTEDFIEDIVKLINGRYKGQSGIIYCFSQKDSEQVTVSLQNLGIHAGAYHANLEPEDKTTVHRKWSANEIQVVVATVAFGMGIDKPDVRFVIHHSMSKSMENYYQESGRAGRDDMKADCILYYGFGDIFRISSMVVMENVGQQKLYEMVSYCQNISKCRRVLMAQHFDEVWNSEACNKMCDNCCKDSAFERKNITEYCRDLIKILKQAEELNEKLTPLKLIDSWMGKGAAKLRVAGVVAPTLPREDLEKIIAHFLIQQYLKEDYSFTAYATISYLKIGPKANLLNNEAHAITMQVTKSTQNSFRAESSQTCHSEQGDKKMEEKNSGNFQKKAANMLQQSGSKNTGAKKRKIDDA
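50 nM RECQ1T1 preincubated 15 min with compound in Tris pH 8.0 buffer with MgCl2, DTT, Tween-20 and 2.5 ug/ml poly(dI-dC); started with 200 nM TAMRA/BHQ-2 forked duplex and 2 mM ATP. Unwinding read as fluorescence (525/598 nm), two reads 2 h apart.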
BLM helicase inh = qHTS Assay for Inhibitors of Bloom's syndrome helicase (BLM); RecQ-like DNA helicase BLM (Homo sapiens), P54132; recombinant BLM DNA unwinding, fluorescence dequenching; Potency, µM (highest dose often 56.1 µM), for inactives: at the highest dose activity change, negative = inhibition, most hits filed as inhibitors; 0.2% of 350,000 active;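 further: plate controls were vehicle for no effect and no enzyme for full effect; nearly all actives have a fitted effect of over 35% in size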
Active calls of the source: *; i = inactive; ? = inconclusive; · = no result given; [ ] = remark or other dose. Unless noted, the call rests on the fitted dose curve; in most records, active means well fitted curve in the direction sought with a large enough effect; inconclusive means small, poorly fitted or top-dose-only effect, or another doubt; inactive means no such curve, though single readings can be large; an effect the other way counts as inactive or inconclusive. Unless noted, on the % scale 0 is the no-effect control and ±100 the full control effect; potency means the concentration at half of the fitted maximal effect.

SMILES	TRb SRC2 PPI	TR SRC2 fluor cs	RECQ1 helicase	BLM helicase inh
CCCN(CCC)CCNC(=O)Cn1cnc2sc(C)c(S(=O)(=O)N3CCN(c4ccccc4OC)CC3)c2c1=O	-2%	-2%	·	5%
Cc1c(N2C(=O)/C(=C\c3ccc(N(C)C)cc3)N(C)C2=S)c(=O)n(-c2ccccc2)n1C	23%	5%	28µM*	-8%
CCS(=O)(=O)Nc1ccc(-c2cc(-c3ccccc3)c3cc(C)ccc3n2)cc1	-15%[53 µM]	0.14µM*[quencher]	0%	-3%
CCOC(=O)N1CCC(NC(=O)c2c(C)nn(-c3cccc(C)c3)c2-n2cccc2)CC1	3%	1%	·	-2%
COc1ccc(C2CC(=O)Oc3c(C(CCN4CCOCC4)c4ccc5c(c4)OCO5)c(OC)cc(OC)c32)cc1 (centres undefined)	1%	-2%	-16%	0%
O=[N+]([O-])c1cc2c(cc1/C=N/n1c(-c3ccccc3)n[nH]c1=S)OCO2	10%	0%	-13%	18µM*
O=C(c1ccc(Cl)cc1)c1ccc(OCC(=O)N2CCOCC2)cc1	-2%	-4%	25%	-9%
Cc1c(/C=N\NC(=O)C2COc3ccc(C(C)(C)C)cc3O2)c2ccccc2n1C (centres undefined)	4%	4%	28µM*	-12%
CCCCCCCCCCCCCCC(=O)OC	1%[201 µM]	-2%[201 µM]	·	·
Cc1cc(C)cc(-n2c(SCC(=O)NC3CCCCC3)nc3c([nH]c4ccccc43)c2=O)c1	4%	1%	·	-1%
O=C(NCCc1csc(-c2ccc(F)cc2)n1)c1c(F)cccc1Cl	-12%	0.0002µM*[quencher]	·	-3%
CCc1c(C)nc2c(OC)cccc2c1SCCC(=O)O	-24%[53 µM]	0.79µM*[quencher]	-4%	-2%
c1coc(-c2nc(-c3ccco3)c(-c3ccco3)nc2-c2ccco2)c1	20%	13µM*[quencher]	4µM*	14µM*
CCc1ccc(NC(=O)C(=O)NCC(c2cccnc2)N2CCN(c3ccc(F)cc3)CC2)cc1 (centres undefined)	-18%	100µM*[quencher]	·	-3%
COc1ccc2c(c1)c1c(c(=O)n(Cc3ccccc3)c(=O)n1Cc1ccccc1Cl)n2C	-5%	1%	·	-1%
CCOc1ccc(N2CC(c3nc4ccccc4n3CCCOc3ccccc3OC)CC2=O)cc1 (centres undefined)	-6%	71µM*[quencher]	·	-3%
CC(=O)Nc1ccc(S(=O)(=O)N2CCCCC2C(=O)O)cc1 (centres undefined)	-2%	0%	i	0%
COc1ccc(-c2cn3c(n2)sc2cc(C(=O)Nc4cc(OC)cc(OC)c4)ccc23)cc1	-15%	0.0007µM*[quencher]	·	-8%
Nc1c(/C=C2/C=CC(=O)C(O)=C2)c(=O)nc2sc(CC(=O)N3CCCCC3)nn12	·	·	·	28µM*
O=C(CCCN1C(=O)c2cccnc2Oc2ccc(Cl)cc21)NCc1ccccc1F	7%	-17%	·	-1%
O=C(O)c1cccc(Cn2c(Cl)c(/C=N/Nc3ccccc3)sc2=O)c1	7%	-4%	32µM*	?
CCOC(=O)c1c(C)oc2ncnc(N3CCN(c4ccc(C)cc4C)CC3)c12	4%	1%	·	-7%
CCOC(=O)c1c(NC(=O)/C=C/c2ccc(OC)c(OC)c2)sc(C(C)=O)c1C	-19%[53 µM]	562µM*[quencher]	·	-2%
CCOC(=O)c1noc2ncn(CC(=O)Nc3cccc(C(F)(F)F)c3)c(=O)c12	1%	-4%	·	2%
CCCCc1cc(=O)oc2cc(C)c3c(C(C)(C)C)coc3c12	-5%	100µM*[quencher]	·	-5%
SMILES	TRb SRC2 PPI	TR SRC2 fluor cs	RECQ1 helicase	BLM helicase inh
COc1ccc(-c2onc(C)c2C)cc1S(=O)(=O)Nc1cccc(C#N)c1	3%	0%	·	1%
Cc1cccc(N2CCN(C(=O)C3CCN(c4ncnc5c4nc4n5CCCCC4)CC3)CC2C)c1 (centres undefined)	-6%	20µM*[quencher]	·	-7%
CCOc1ccc(N(C)S(=O)(=O)c2ccc3c(c2)CCCN3C(C)=O)cc1	-1%	5%	·	-2%
CCC(/C=C1\Sc2ccc(OC)cc2N1CC)=C\c1sc2ccc(OC)cc2[n+]1CCCS(=O)(=O)[O-]	?	40µM*[fluorescent]	-8%	4%
CCC(C)Sc1c(C(C)C)cnc2c1c(=O)n(C)c(=O)n2C (centres undefined)	2%	0%	·	-2%
N#CC1=C(N)OC2=C(CC/C2=C\c2ccc(F)cc2)C1c1ccc(F)cc1 (centres undefined)	8%	5%	-12%	-1%
O=S(=O)(Nc1cccc(Cl)c1)c1ccc2[nH]c3c(c2c1)CCCCCC3	-15%	126µM*[quencher]	·	-2%
C/C(=N\NC(=O)c1ccc(C)cc1C)c1ccc2c(c1)OCO2	2%	0%	-3%	-2%
CCOC(=O)NN1C(=O)c2ccccc2NC1c1ccc(N(C)C)cc1 (centres undefined)	-11%	112µM*[quencher]	-10%	-2%
COC(=O)c1ccc(C(NC(=O)OCc2ccccc2)/C(=C/[C@@H](C)C(=O)NCc2nc3ccccc3n2C)c2cccnc2)cc1 (some centres undefined)	2%	-7%	-16%	2%
CCOc1ccccc1NC(=O)C1CCN(S(=O)(=O)c2c(C)noc2/C=C/c2ccc(C)cc2)CC1	-5%	-6%	·	-1%
COc1ccc(COC(=O)C2=C(C)NC(=O)NC2c2ccc(O)c(OC)c2)cc1 (centres undefined)	4%	-3%	-7%	-3%
CN(C)c1ccc(/C=C(/C(=O)c2ccc(Cl)cc2Cl)n2cncn2)cc1	-9%	31623µM*[quencher]	-13%	-2%
COc1ccc(OC)c(C2Nc3c(Cl)ccc(C(=O)O)c3C3C=CCC32)c1 (centres undefined)	5%	-1%	i	-4%
CCN(CC)CCCNC(=O)c1ccc2c(c1)sc1nc(-c3ccc(C)cc3)cn12	-2%	-6%	·	-7%
COc1cc(/C=C2\SC(=O)N(CC(=O)Nc3ccc(C)cc3)C2=O)cc(Cl)c1OCC(=O)O	·	·	·	10µM*
O=C(CSc1nnc(-c2cccnc2)s1)Nc1ccnc2ccccc12	3%	-5%	-8%	-11%
CCN1CCN(Cc2c(O)ccc3oc(C)c(C(=O)Nc4ccc(OC)cc4)c23)CC1	-13%	-1%	·	4%
Nc1ccc2nc(-c3ccc(Cl)cc3)[nH]c2c1	2%	-16%	-13%	-11%
Cn1c(=O)n(C)c2cc3[nH]cnc3cc21	·	·	·	0%
CC(C)(C)c1ccc(/C=N/NC(=S)Nc2cccnc2)cc1	-2%	0%	i	-6%
COc1ccc2nc(-n3c(O)c(C4=c5ccccc5=NC4=O)[nH]c3=S)sc2c1	15%	?	-6%	20µM*
O=C(N/N=C/c1cccn1-c1cccc(C(=O)O)c1)Nc1ccccc1	5%	-4%	25µM*	-3%
Cc1c(N/N=C(\C#N)C(=O)c2ccccc2)c(=O)n(-c2ccccc2)n1C	-12%	2.2µM*[quencher]	-6%	-10%
